In the library only some 3.5% were active in any assay of this set; here they are far more common.
mHTT CaM bind: disrupts binding of mutant huntingtin to calmodulin; P42858; AlphaScreen His-mHTT/GST-CaM binding, luminescence; inhibition, % at 15 µM; actives 3.6% (n = 190,000); AID 1671202
Pf apPOL block: Pf-apPOL DNA polymerase inhibition | Recombinant Pf-apPOL, molecular beacon fluorescence, 1.5 h | inhibition, % at 10 µM | actives 0.25% (n = 210,000) | AID 1794808
Of the large screens only hits and unclear results are named; the others gave an inactive call. Rule as the data show it: active = inhibition above about 50%; inactive = the rest.

CC(=O)Nc1cccc(N2CC(C(=O)Nc3ccc(Br)c(C)c3)CC2=O)c1 (stereo unspecified)	none
Cc1cc(S(=O)(=O)N2CCOC23CCN(C(=O)c2cnccn2)CC3)ccc1F	none
Cn1cc(-c2nc(C(=O)NCc3ccc(F)cc3Cl)cs2)c2cccnc21	none
Brc1cccc(CNc2cc3c(cc2Br)OCCO3)c1	mHTT CaM bind 78
O=C(CCC1CCCC1)N1CCC(COc2ccccc2C(=O)N2CCOCC2)CC1	none
CCCCC(=O)N1C/C=C\C(c2ccc(OC)cc2)N(Cc2ccc(F)cc2)C(=O)[C@@H]1Cc1ccccc1 (stereo partly specified)	none
COC1CCCCC1Nc1ccc2c(c1)CCC2 (stereo unspecified)	mHTT CaM bind 52 (no result: Pf apPOL block)
COc1cccc(C2C=C(c3cccc(Br)c3)Nc3ncnn32)c1 (stereo unspecified)	mHTT CaM bind 59
O=C(CCC1CCCN(C(=O)Nc2ccccc2)C1)N1CCC2(CC1)OCCO2 (stereo unspecified)	none
CCc1ccccc1NC(=O)Cn1ccc2c(=O)[nH]ccc21	none
O=C(NC1CCN(c2nnc3ccc(Cl)cn23)CC1)c1ccsc1	none
CCOc1c(Br)cc(C2Nc3ccc([N+](=O)[O-])cc3C3C=CCC32)cc1OC (stereo unspecified)	mHTT CaM bind 58
C[C@@H]1CC=C[C@H]2[C@H]1C(=O)N(Cc1ccccc1)[C@H]2c1ccc(C(F)(F)F)cc1	mHTT CaM bind 91.0
C=C1CCN([C@@H](CC(C)C)C(=O)NCc2ccc(Cl)c(Cl)c2)S(=O)(=O)c2ccccc21	mHTT CaM bind 99
Cc1c(Cl)cccc1NC(=O)c1cc(S(=O)(=O)NCc2ccccc2)ccc1F	none
COc1cccc(CN2CCc3c(cc(C(=O)Nc4cccc(C)c4C)n3C)C2)c1	none
CC(=O)Nc1nonc1N1C(=N)S/C(=C\c2ccc(-c3ccc(F)cc3)o2)C1=O	mHTT CaM bind 62
Cc1ccc(Cl)cc1NC(=O)CC(NCc1ccccn1)C(=O)O (stereo unspecified)	mHTT CaM bind 100
COCCNC(=O)NC1CCN(c2nc3ccccc3n(C)c2=O)CC1	none
CC(C)(C)c1nnc(NC(=O)C2CC(=O)N(CCc3c[nH]c4ccc(Cl)cc34)C2)s1 (stereo unspecified)	mHTT CaM bind 55
CCCNC(=O)C1CC(=O)N(CCc2c[nH]c3ccc(F)cc23)C1 (stereo unspecified)	none
CCc1nc(NCC(C)C)c2cnn(-c3ccccc3Cl)c2n1	none
CC(=O)c1c(C)oc2c1c1c(c3ccccc32)OCN(C2CC(C)(C)NC(C)(C)C2)C1	mHTT CaM bind 78.1
CN(C)C=CC(=N)SCc1c(F)cccc1Cl	none (no result: mHTT CaM bind)
CCOc1ccc2ncc(C#N)c(N3CCC(C(=O)Nc4ccccc4)CC3)c2c1	none
Cn1cc(/C=C2\CCC/C(=C\c3cnn(C)c3)C2=O)cn1	none
C[C@@H](c1ccccc1)N1C[C@@H](COCc2ccccc2)Oc2cc(N3CC[C@@H](O)C3)ccc2S1(=O)=O	mHTT CaM bind 56.4
CCN(CC)c1ccc(C(NC(=O)C(C)C)c2ccc3cccnc3c2O)cc1 (stereo unspecified)	mHTT CaM bind 100
COc1c(C(=O)N2CCN(c3ccccc3F)CC2)sc2cccc(F)c12	none
O=C(Cc1cccc(F)c1)Nc1nnc(C2CC(=O)N(c3ccccc3)C2)o1 (stereo unspecified)	none
COc1cccc(NC(=O)c2cc(Br)ccc2OC)c1	none
CCN(CC)CCNC(=O)CN1C(=O)/C(=C/c2ccc(C(F)(F)F)cc2)Sc2ccccc21	mHTT CaM bind 100.0
O=S(=O)(Nc1ccccn1)c1ccc(N=Cc2ccccc2Cl)cc1	none
CCOc1cc(C2Nc3ccccc3NC3=C2C(=O)CC(c2cccs2)C3)cc(Cl)c1O (stereo unspecified)	none
CCc1ccc(O)c(N=Cc2cc(C)ccc2O)c1	none
Cc1cc(C)nc(SCC(=O)c2ccc(C(C)C)cc2)n1	none
O=C(Nc1nc(-c2ccc(Br)cc2)cs1)c1ncn[nH]1	mHTT CaM bind 99.5
O=C(Nc1ccccc1)Nc1nccn(-c2ccc(Br)cc2)c1=O	none
Cc1cccnc1NC(=O)c1c(O)c2cccc3c2n(c1=O)CCC3	none
CC(C)C(=O)NC(c1ccccc1)c1ccc2cccnc2c1O (stereo unspecified)	mHTT CaM bind 100
COCc1cccc(NC(=O)c2cccc(Br)c2)c1	Pf apPOL block 54
CC(C)c1ccc(NC(=O)C(=O)NCCCN2CCN(c3ccccc3)CC2)cc1	none
Cc1cc(N2N=C(c3ccccc3)CC2=O)nc(-c2ccccc2O)n1	none
Cn1cc(C(c2ccc(Br)o2)c2cn(C)c3ccccc23)c2ccccc21	none
Cc1ccccc1NC1=C(N)C(=O)c2ccccc2C1=O	mHTT CaM bind 59
O=S(=O)(NCC(O)(c1ccccc1)C(F)(F)F)c1ccc(Cl)s1 (stereo unspecified)	none
O=C(Cn1ccc2ccccc21)NCc1ccc(OC(F)(F)F)cc1	none
Cc1ccccc1/C=C1\C(=O)Nc2ccc(Cl)cc21	mHTT CaM bind 85
COc1ccc(-c2nc3ccc(C)cn3c2NC(=O)C2CCCCC2)cc1OC	none
COc1ccc(-c2[nH]n(-c3ccc([N+](=O)[O-])cc3)c(=O)c2C=NCc2ccco2)cc1	none
O=c1ccc(-c2ccccc2)nn1CCc1nc(-c2cccc(F)c2)no1	mHTT CaM bind 81.4
CCc1nnc(NC(=O)c2c(OC)cccc2OC)s1	none
CC(=O)c1ccc(NS(=O)(=O)c2ccc3[nH]c4c(c3c2)CCCC4)cc1	mHTT CaM bind 63
O=C(Nc1cccc(N=Cc2cc(Br)ccc2O)c1)c1ccco1	none
CCN1CCC2(CC1)N=C(c1ccc(C)c(C)c1)CC(c1cc(Cl)ccc1O)N2 (stereo unspecified)	none
Cc1cccc(NC(=O)Cn2ccc3c(=O)[nH]ccc32)c1C	Pf apPOL block 54
COc1ccccc1/C=C1\C(=O)NN(c2ccccc2)C1=O	none
Cc1ccccc1Cn1c(=N)n(CC(O)c2ccc(Cl)c(Cl)c2)c2ccccc21 (stereo unspecified)	mHTT CaM bind 100
Cn1nc(COc2ccc(F)cc2)c2c1CCN(C(=O)Nc1cccc(C(F)(F)F)c1)C2	mHTT CaM bind 59.3
COc1cccc(Nc2ncc3c(n2)CCN(Cc2cc(OC)ccc2OC)C3)c1	none
CCOc1cccc(NC(=O)C2CC(=O)N(C)C(=Nc3cccc(C(F)(F)F)c3)S2)c1 (stereo unspecified)	none
CC(C)c1ccc(C(=O)N2CCCC2COc2ccc(C(=O)N3CCOCC3)cc2)cc1 (stereo unspecified)	Pf apPOL block 52.1
O=C1CC2c3ccccc3C1C1C(=O)N(c3cccc(C(F)(F)F)c3)C(=O)C21 (stereo unspecified)	none
COc1cccc(OCc2noc(-c3cccc(Cl)c3)n2)c1	none

Screening results: PubChem BioAssay, University of Kansas High Throughput Screening Laboratory
